Assay [1] deals with PEG-3 (UniProt Q6IN02). Put plainly: inhibition of PEG-3 promoter-driven reporter – cell-based, HeLa, luciferase, CREF/GAPDH counter-screen panel, dose response (AID 624167). The following applies: CREF/GAPDH counter-screens; HeLa PEG-Prom luciferase reporter, overnight, run 1, dose range 1, at 100 µM (top of the series) unless noted. In general terms: The purpose of a counterscreen is to sort out artefacts and off-target activity.

For assay [2], the target named is PEG-3 (UniProt Q6IN02). The assay is described as above. The following applies: CREF/GAPDH counter-screens; HeLa PEG-Prom luciferase reporter, overnight, run 2, dose range 1, at 100 µM (top of the series) unless noted.
The target in assay [3] is Tumor necrosis factor receptor superfamily member 10B (Homo sapiens) (UniProt O14763). Put plainly: viability loss of caspase-8 NB7 cells with TRAIL – with/without TRAIL, luminescence panel, confirmation (AID 651596). The following applies: NB7 neuroblastoma + caspase-8, TRAIL sensitization, NB7 Caspase-8, with TRAIL, mean of runs, at 10 µM, stronger effect = higher value.
Assay in assay [4]: as above
The following applies: NB7 neuroblastoma + caspase-8, without TRAIL, NB7 Caspase-8, without TRAIL, mean of runs, at 10 µM.

Assay [5] in a line: NFkB reporter suppression in cystic fibrosis bronchial cells – cell-based, uHTS hits, panel, cytotoxicity readout, dose response (AID 624344). The following applies: CF bronchial epithelial cells, PAF-induced NFkB reporter inhibition, with PAF, run 1; at 79 µM (top of the series) unless noted.
Assay in assay [6]: as above
The following applies: CF bronchial epithelial cells, PAF-induced NFkB reporter inhibition, with PAF, run 2; at 79 µM (top of the series) unless noted.

The values that follow come from PubChem BioAssay.

Sequence of PEG-3 (Q6IN02 whole entry, looked up): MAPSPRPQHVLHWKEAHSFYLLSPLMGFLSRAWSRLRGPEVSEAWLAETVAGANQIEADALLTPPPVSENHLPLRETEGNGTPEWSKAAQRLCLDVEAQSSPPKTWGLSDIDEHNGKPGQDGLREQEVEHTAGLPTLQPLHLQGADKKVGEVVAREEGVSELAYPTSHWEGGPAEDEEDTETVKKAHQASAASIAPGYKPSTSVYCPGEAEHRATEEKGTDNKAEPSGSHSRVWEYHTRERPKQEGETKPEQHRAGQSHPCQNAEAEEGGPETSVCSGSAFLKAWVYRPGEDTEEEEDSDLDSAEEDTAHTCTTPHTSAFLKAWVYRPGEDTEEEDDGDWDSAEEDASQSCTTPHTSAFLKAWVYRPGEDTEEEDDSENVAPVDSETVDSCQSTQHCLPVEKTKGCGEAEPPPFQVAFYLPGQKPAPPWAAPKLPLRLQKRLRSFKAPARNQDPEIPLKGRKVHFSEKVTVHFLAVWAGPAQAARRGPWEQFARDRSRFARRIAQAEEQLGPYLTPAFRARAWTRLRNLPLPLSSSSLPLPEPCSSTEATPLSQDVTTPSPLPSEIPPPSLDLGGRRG
Sequence of Tumor necrosis factor receptor superfamily member 10B (Homo sapiens) (O14763 whole entry, looked up): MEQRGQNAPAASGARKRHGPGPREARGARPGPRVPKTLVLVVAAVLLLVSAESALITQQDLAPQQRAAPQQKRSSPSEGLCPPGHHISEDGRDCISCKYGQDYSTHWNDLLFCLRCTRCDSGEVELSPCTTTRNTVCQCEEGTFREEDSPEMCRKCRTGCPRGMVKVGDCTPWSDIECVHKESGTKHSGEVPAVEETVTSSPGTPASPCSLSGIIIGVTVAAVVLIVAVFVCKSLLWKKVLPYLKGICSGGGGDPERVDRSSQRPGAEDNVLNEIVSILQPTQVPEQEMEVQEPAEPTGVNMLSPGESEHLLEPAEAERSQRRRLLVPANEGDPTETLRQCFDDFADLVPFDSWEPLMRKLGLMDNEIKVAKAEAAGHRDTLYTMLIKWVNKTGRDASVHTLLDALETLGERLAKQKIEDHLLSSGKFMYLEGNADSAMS

For orientation: inhibition means the relative decrease from the control value, in per cent. As for `Cc1cc(C)c2sc(N(CCCN(C)C)C(=O)c3ccc(S(=O)(=O)N(C)C4CCCCC4)cc3)nc2c1`, the results for the inhibition in assay [1] and in assay [2] were 98.8% and 101%, respectively. For the same compound, the activity in assay [3] was determined as 17.8%; in assay [4], 4.92%.

On to `C=CC[C@@H](CC(=O)N(CCO)Cc1ccccc1)C(=O)NC[C@H](OC(=O)[C@@H](CC=C)Cc1ccc(F)cc1)c1ccccc1`, for which the inhibition in assay [5] is 110%; in assay [6] it was 102%.

`CC1CCCCN1S(=O)(=O)c1ccc(C(=O)N(CCCN(C)C)c2nc3ccc(Br)cc3s2)cc1` (stereo unspecified): the inhibition in assay [1] and in assay [2] was 102% throughout. Also, the activity came out at 22.4% in assay [3] and 17.7% in assay [4].

Regarding `CN1OC[C@@H]2CN[C@H](c3ccc(-c4cc5ccccc5o4)cc3)C[C@@H]21`, the values for the inhibition in assay [1] and in assay [2] were 98% and 101%, respectively. For the same compound, the activity in assay [3] amounted to 90.1%; in assay [4] it was 90.9%.

For `COC(=O)C1=C(C)N(Cc2ccccc2)C(=NCCc2c[nH]c3ccccc23)N[C@H]1c1cccc(C(F)(F)F)c1`, the figures for the inhibition in assay [1] and in assay [2] were 101% and 99.9%, respectively. The figures for the activity in assay [3] and in assay [4] were 17.3% and 44.5%, respectively.

On to `CCOC(=O)c1c(C)[nH]c(C(=O)N/N=C/c2ccc(Br)cc2)c1C`, for which the inhibition is 89.5% in assay [5] and 83.1% in assay [6].

Consider `CCCC(=O)N1CCCC(c2cc(C(=O)Nc3ccccc3)no2)C1` (stereo unspecified), for which the inhibition amounted to 85.5% in assay [1] and 90.8% in assay [2]. The activity amounted to 52.6% in assay [3] and 37.5% in assay [4].

Consider `Cc1cccc(-n2ncc3c(N(C)C4CCCCC4)ncnc32)c1`, for which the results for the inhibition in assay [1] and in assay [2] were 89% and 91.4%, respectively. The activity came out at 89.4% in assay [3] and 88% in assay [4].

`COc1ccc(COC(=O)C2=C(C)NC(=O)NC2c2ccc(OC)cc2)cc1` (stereo unspecified): the inhibition stood at 76.8% in assay [5] and 78% in assay [6].

For `COCc1cc(S(=O)c2ccc(Cl)cc2)nc(C)n1` (stereo unspecified), the values for the inhibition in assay [5] and in assay [6] were 103% and 105%, respectively.

For the compound `FC(F)Sc1ccc(NC(=S)NCC2CCCCC2)cc1`, the inhibition worked out at 106% in assay [5] and 112% in assay [6].

`CCOc1cccc2sc(N(CCCN(C)C)C(=O)c3ccc(S(=O)(=O)N(C)Cc4ccccc4)cc3)nc12`: the inhibition in assay [1] turned out to be 99.3%; in assay [2] it was 101%. In addition, the activity is 28.6% in assay [3] and -0.65% in assay [4].

In the case of `Cc1ccc(N(C)C(=O)c2cc(S(=O)(=O)N3CCCCC3)c[nH]2)cc1`, the inhibition is 93.5% in assay [5] and 79% in assay [6].

As for `N/C(=N\OC(=O)c1ccccc1)C(Cc1ccccc1)C(=O)NOC(=O)c1ccccc1` (stereo unspecified), the inhibition is 97.4% in assay [1] and 99.1% in assay [2]. Besides, the activity in assay [3] turned out to be 98%; in assay [4], 97.8%.

Take `CCOC(=O)c1c(C)[nH]c(C(=O)OCC(=O)Nc2sccc2C(N)=O)c1C`: the values for the inhibition in assay [1] and in assay [2] were 76.2% and 101%, respectively. Besides, the activity came out at 69.8% in assay [3] and 62.2% in assay [4].

`CNc1ccc2ncc(-c3ccc(OC)c(OC)c3)n2n1`: the inhibition in assay [5] was 106%; in assay [6] it was 118%.

With `O=C(CCC1COc2ccccc2O1)Nc1ccc(Cl)cn1` (stereo unspecified), the inhibition in assay [5] is 104%; in assay [6] it was 112%.

With `CCOc1cc(/C=N/N=C(N)N)ccc1OCc1ccc(Cl)cc1`, the values for the inhibition in assay [1] and in assay [2] were 99.3% and 98.5%, respectively. The results for the activity in assay [3] and in assay [4] were 70% and 96.9%, respectively.

As for `Cc1cccc(N2CCN(C(=O)c3[nH]c(C(F)(F)F)nc3-c3ccccc3)CC2)c1C`, the inhibition in assay [5] amounted to 91.2%; in assay [6] it was 103%.

Take `CC1(C)Oc2cc3oc(-c4cc(O)cc(O)c4)cc3cc2CC1O` (stereo unspecified): the inhibition amounted to 93.6% in assay [1] and 94.6% in assay [2]. Further, the activity in assay [3] came to 81.8%; in assay [4], 75.9%.

As for `O=c1c2ccccc2oc2cc(C#CC3(O)CCCCC3)ccc12`, the inhibition in assay [1] and in assay [2] was 102% in each case. In addition, the results for the activity in assay [3] and in assay [4] were 87.3% and 85.3%, respectively.

Consider `C=C(c1ccc2nc(NC(=O)OC)[nH]c2c1)c1cccs1`, for which the inhibition in assay [5] was 101%; in assay [6] it was 110%.

Take `Cc1cnc(NC(=O)CCCc2nc3ccccc3s2)s1`: the values for the inhibition in assay [5] and in assay [6] were 101% and 114%, respectively.

For the compound `c1csc(CNc2ncnc3ccc(-c4ccoc4)cc23)c1`, the inhibition in assay [5] stood at 105%; in assay [6] it was 116%.

With `NS(=O)(=O)c1ccc(CCNc2nn3c(-c4cccc(OC(F)(F)F)c4)cnc3s2)cc1`, the values for the inhibition in assay [5] and in assay [6] were 98.6% and 102%, respectively.

For the compound `ON=C1c2ccccc2-c2ccccc21`, the inhibition stood at 95.8% in assay [5] and 106% in assay [6].

On to `c1ccc(-c2nc3nonc3nc2-c2ccccc2)cc1`, for which the inhibition in assay [5] is 102%; in assay [6], 109%.

In the case of `CC(C)C[C@@H](CN1CCCC1CN1C(=S)NC[C@@H]1Cc1ccc(O)cc1)N1C[C@H](Cc2ccc(O)cc2)N(CCc2ccccc2)C1=S` (stereo partly specified), the inhibition in assay [5] was 112%; in assay [6], 101%.

Take `COc1ccc(-c2csc(NC3OC(=O)c4c3ccc(OC)c4OC)n2)cc1OC` (stereo unspecified): the inhibition in assay [5] was 109%; in assay [6], 100%.

Consider `CCCCN(CCCC)c1ncnc2nc[nH]c12`, for which the figures for the inhibition in assay [5] and in assay [6] were 102% and 118%, respectively.

With `CN(C)CCCN(C(=O)CCOc1ccccc1)c1nc2ccc(F)cc2s1`, the inhibition in assay [5] was found to be 101%; in assay [6], 105%.

As to `CC1(Cc2ccc(F)cc2)C(=O)Nc2ccc(-c3cccnc3)cc21` (stereo unspecified), the inhibition worked out at 98.2% in assay [5] and 108% in assay [6].

`CC(=O)OC1CCC2(C)C(CCC3C4CC=C(C(C)=O)C4(C)OC(=O)CC32)C1` (stereo unspecified): the inhibition is 99.2% in assay [5] and 104% in assay [6].

Turning to `CC(C)C[C@H]1CNC(=S)N1C[C@H]1CCCN1C[C@H](Cc1ccccc1)N1C[C@H](Cc2ccc(O)cc2)N(CC2CCCCCC2)C1=S`, the results for the inhibition in assay [5] and in assay [6] were 103% and 112%, respectively.

For `O=C(Nc1ccc(Br)c2ccccc12)c1ccc2ccccc2c1O`, the inhibition worked out at 112% in assay [5] and 104% in assay [6].

Take `O=C(c1cc([N+](=O)[O-])ccc1N1CCOCC1)N1CCN(c2ccccc2)CC1`: the results for the inhibition in assay [5] and in assay [6] were 116% and 79.6%, respectively.
